Reference: PubChem BioAssay (Tox21)
Inconclusive results are not listed. Activity calls are given as the source filed them. Unless noted, the call rests on the fitted dose curve; in most records, active means well fitted curve in the direction sought with a large enough effect in the repeat runs; inconclusive means weak or mixed curves; inactive means no such curve, though single readings can be large; an effect the other way counts as inactive or inconclusive.

Tests used:
[1] = qHTS assay to identify small molecule antagonists of the thyroid receptor (TR) signaling pathway - cell viability counter screen (AID 743064); further: nearly all actives have a fitted effect of over 50% in size
In short: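 Fluorescence from CellTiter-Fluor, added after 23.5 h exposure at 37 °C, reported viability of GH3.TRE-Luc cells co-treated with compound and 1 nM T3. Measured in the same wells as the luciferase TR readout.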

[2] = qHTS assay to identify small molecule antagonists of the thyroid receptor (TR) signaling pathway (AID 743065); further: series mostly up to about 70 µM; nearly all actives have a fitted effect of over 55% in size
In short: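 GH3.TRE-Luc rat pituitary cells carrying two TR response elements driving luciferase were plated for 4 h, given compound plus 1 nM T3 (final), and incubated 23.5 h at 37 C. ONE-Glo luminescence measured reporter inhibition; CellTiter-Fluor fluorescence tracked cytotoxicity.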

[3] = tested on: thyroid hormone receptor (rat, GH3 cells); assay: qHTS assay to identify small molecule agonists of the thyroid receptor (TR) signaling pathway (AID 743066; calls by dose curve)
[4] = target: Estrogen receptor (Homo sapiens) (UniProt P03372); assay: qHTS assay to identify small molecule antagonists of the estrogen receptor alpha (ER-alpha) signaling pathway (AID 743069; active means well fitted curve in the direction sought with a large enough effect in the signal ratio in the repeat runs, not every such curve was filed as active; the % refers to the signal ratio)
In short: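 Screening used a UAS-driven beta-lactamase reporter integrated into HEK293 cells expressing ER-alpha, stimulated with 17beta-estradiol alongside test compounds over 18 hr at 37C; signal came from LiveBLAzer B/G FRET fluorescence.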

[5] = qHTS assay to identify small molecule antagonists of the estrogen receptor alpha (ER-alpha) signaling pathway - cell viability counter screen (AID 743074; calls by dose curve; further: nearly all actives have a fitted effect of over 45% in size)
[6] = target: Estrogen receptor (Homo sapiens) (UniProt P03372); assay: qHTS assay to identify small molecule agonists of the estrogen receptor alpha (ER-alpha) signaling pathway (AID 743075; calls by dose curve; further: potency means the concentration at half of the fitted maximal effect)
[7] = target: Estrogen receptor (Homo sapiens) (UniProt P03372); assay: qHTS assay to identify small molecule agonists of the estrogen receptor alpha (ER-alpha) signaling pathway using the BG1 cell line (AID 743079); further: nearly all actives have a fitted effect of over 20% in size; further: potency means the concentration at half of the fitted maximal effect
[8] = qHTS assay to identify small molecule antagonists of the estrogen receptor alpha (ER-alpha) signaling pathway using the BG1 cell line (AID 743080; calls by dose curve;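 further: BG1 cells stimulated with 17beta-estradiol alongside compound; series mostly up to about 70 µM; nearly all actives have a fitted effect of over 25% in size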)
In short: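 Seeding, 24 h rest, compound transfer from DMSO, 17beta-estradiol addition, 21.5 h incubation, CellTiter-Fluor (30 min, 37 C), then ONE-Glo (30 min, room temperature): this sequence was run on BG1-Luc-4E2 reporter cells.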

[9] = qHTS assay to identify small molecule antagonists of the estrogen receptor alpha (ER-alpha) signaling pathway using the BG1 cell line - cell viability counter screen (AID 743081);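 further: compound given together with 17beta-estradiol as the ER stimulus; series mostly up to about 70 µM; nearly all actives have a fitted effect of over 45% in size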
Aromatase (Homo sapiens) = Aromatase (Homo sapiens) (UniProt P11511); assay: qHTS assay to identify aromatase inhibitors (AID 743083); further: series mostly up to about 70 µM; nearly all actives have a fitted effect of over 55% in size
[10] = qHTS assay to identify aromatase inhibitors - cell viability counter screen (AID 743084);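 further: cells stimulated with testosterone during compound exposure; nearly all actives have a fitted effect of over 55% in size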
[11] = qHTS assay to identify small molecule that activate the aryl hydrocarbon receptor (AhR) signaling pathway - cell viability counter screen (AID 743086);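 further: HepG2 liver cells carrying the AhR DRE luciferase reporter; series mostly up to about 70 µM; nearly all actives have a fitted effect of over 45% in size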
In short: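 HepG2-AhR-luc (HG2L7.5c1) cells, 4000/well, were preincubated 5 h at 37C, exposed to compound in qHTS format for 24 hr at 37C, then given CellTiter-Fluor for 30 min; viability was read as fluorescence in the reporter wells.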

[12] = target: Peroxisome proliferator-activated receptor gamma (Homo sapiens) (UniProt P37231); assay: qHTS assay to identify small molecule agonists of the peroxisome proliferator-activated receptor gamma (PPARg) signaling pathway (AID 743094; active means well fitted activation curve with a large enough effect in the signal ratio in the repeat runs, not every such curve was filed as active; the % refers to the signal ratio)
In short: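 Agonism was assessed in a beta-lactamase reporter system, HEK293H cells with a stably integrated UAS-bla construct under PPARg control; the 17 h treatment at 37C preceded a 1 h room-temperature FRET substrate read.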

[13] = target: Peroxisome proliferator-activated receptor gamma (Homo sapiens) (UniProt P37231); assay: qHTS assay to identify small molecule antagonists of the peroxisome proliferator-activated receptor gamma (PPARg) signaling pathway (AID 743191; calls by dose curve; further: series mostly up to about 63 µM; nearly all actives have a fitted effect of over 30% in size)
In short: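 GeneBLAzer PPARg UAS-bla HEK293H cells carrying a UAS-driven beta-lactamase reporter were plated at 3000 cells/well, preincubated 5 h at 37C, then given compound for 17 h at 37C; LiveBLAzer B/G FRET substrate was read after 1 h at room temperature.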

[14] = qHTS assay to identify small molecule antagonists of the peroxisome proliferator-activated receptor gamma (PPARg) signaling pathway - cell viability counter screen (AID 743194); further: nearly all actives have a fitted effect of over 55% in size
In short: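 PPARg-UAS-bla HEK293H cells were plated, rested 5 h at 37 C, then treated with compounds plus rosiglitazone (50 nM final) for 17 h at 37 C; viability was then read by CellTiter-Glo luminescence after 30 min at room temperature.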

[15] = qHTS assay for small molecule agonists of the antioxidant response element (ARE) signaling pathway - cell viability counter screen (AID 743203; calls by dose curve; further: nearly all actives have a fitted effect of over 55% in size)
In short: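 ATP content via CellTiter-Glo luminescence served as the viability measure. Cells: ARE-bla HepG2, 2,000 per well. Exposure: 16 hrs, 37C/5% CO2.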

[16] = qHTS assay for small molecule activators of the heat shock response signaling pathway - cell viability counter screen (AID 743209); further: nearly all actives have a fitted effect of over 50% in size
In short: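 Compounds dissolved in DMSO were added to overnight-plated HSE-bla HeLa cells and left 5 h at 37 C. Cell viability was quantified by luminescence using CellTiter-Glo.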

[17] = qHTS assay for small molecule activators of the heat shock response signaling pathway (AID 743210; active means well fitted activation curve with a large enough effect in the signal ratio in the repeat runs, with a control signal flat, not every such curve was filed as active; the % refers to the signal ratio;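 further: HeLa cells with beta-lactamase reporter driven by heat shock elements; series mostly up to about 63 µM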)
In short: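 Activation of heat shock element-controlled beta-lactamase expression is measured in HeLa cells by LiveBLAzer FRET fluorescence, with compound exposure lasting 5 h at 37 C and substrate loading 2.5 h at room temperature.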

[18] = qHTS assay for small molecule agonists of the antioxidant response element (ARE) signaling pathway (AID 743202; active means well fitted activation curve with a large enough effect in the signal ratio in the repeat runs, not every such curve was filed as active; the % refers to the signal ratio)
In short: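 Steps: seed ARE-bla HepG2 cells (2,000/well); incubate 5 h at 37 C; add compounds by pin tool; incubate 16 h at 37 C; add FRET substrate; read fluorescence after 2 h at RT.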

[19] = target: Aryl hydrocarbon receptor (Homo sapiens) (UniProt P35869); assay: qHTS assay to identify small molecule that activate the aryl hydrocarbon receptor (AhR) signaling pathway (AID 743085); further: nearly all actives have a fitted effect of over 15% in size; further: potency means the concentration at half of the fitted maximal effect;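 on activation: HG2L7.5c1 human HepG2 liver cells with stably integrated DRE-driven firefly reporter; series mostly up to about 70 µM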
In short: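 Cell line HG2L7.5c1 (human hepatoma, 20× DRE-luc). Plated, 5 h 37C, compound/DMSO added, 24 h 37C. CellTiter-Fluor 30 min 37C → fluorescence; then ONE-Glo 30 min RT → luminescence.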

Measured: Potency

Chain of Estrogen receptor (Homo sapiens) (P03372 whole entry, looked up): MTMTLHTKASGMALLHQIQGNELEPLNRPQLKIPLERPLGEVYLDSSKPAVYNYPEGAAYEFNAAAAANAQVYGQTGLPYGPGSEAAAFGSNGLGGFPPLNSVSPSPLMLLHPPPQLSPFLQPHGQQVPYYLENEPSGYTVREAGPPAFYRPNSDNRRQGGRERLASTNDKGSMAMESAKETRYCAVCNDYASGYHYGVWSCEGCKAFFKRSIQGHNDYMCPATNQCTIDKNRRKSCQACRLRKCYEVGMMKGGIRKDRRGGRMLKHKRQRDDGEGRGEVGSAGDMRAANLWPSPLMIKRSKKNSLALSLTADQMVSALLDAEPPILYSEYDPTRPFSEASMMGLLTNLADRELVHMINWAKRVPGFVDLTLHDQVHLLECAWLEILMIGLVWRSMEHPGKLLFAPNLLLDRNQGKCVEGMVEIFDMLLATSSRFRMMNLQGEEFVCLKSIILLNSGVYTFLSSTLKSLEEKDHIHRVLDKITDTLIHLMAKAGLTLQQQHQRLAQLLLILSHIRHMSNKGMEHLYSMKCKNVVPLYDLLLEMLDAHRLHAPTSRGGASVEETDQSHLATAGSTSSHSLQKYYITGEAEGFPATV
Chain of Aryl hydrocarbon receptor (Homo sapiens) (P35869 whole entry, looked up): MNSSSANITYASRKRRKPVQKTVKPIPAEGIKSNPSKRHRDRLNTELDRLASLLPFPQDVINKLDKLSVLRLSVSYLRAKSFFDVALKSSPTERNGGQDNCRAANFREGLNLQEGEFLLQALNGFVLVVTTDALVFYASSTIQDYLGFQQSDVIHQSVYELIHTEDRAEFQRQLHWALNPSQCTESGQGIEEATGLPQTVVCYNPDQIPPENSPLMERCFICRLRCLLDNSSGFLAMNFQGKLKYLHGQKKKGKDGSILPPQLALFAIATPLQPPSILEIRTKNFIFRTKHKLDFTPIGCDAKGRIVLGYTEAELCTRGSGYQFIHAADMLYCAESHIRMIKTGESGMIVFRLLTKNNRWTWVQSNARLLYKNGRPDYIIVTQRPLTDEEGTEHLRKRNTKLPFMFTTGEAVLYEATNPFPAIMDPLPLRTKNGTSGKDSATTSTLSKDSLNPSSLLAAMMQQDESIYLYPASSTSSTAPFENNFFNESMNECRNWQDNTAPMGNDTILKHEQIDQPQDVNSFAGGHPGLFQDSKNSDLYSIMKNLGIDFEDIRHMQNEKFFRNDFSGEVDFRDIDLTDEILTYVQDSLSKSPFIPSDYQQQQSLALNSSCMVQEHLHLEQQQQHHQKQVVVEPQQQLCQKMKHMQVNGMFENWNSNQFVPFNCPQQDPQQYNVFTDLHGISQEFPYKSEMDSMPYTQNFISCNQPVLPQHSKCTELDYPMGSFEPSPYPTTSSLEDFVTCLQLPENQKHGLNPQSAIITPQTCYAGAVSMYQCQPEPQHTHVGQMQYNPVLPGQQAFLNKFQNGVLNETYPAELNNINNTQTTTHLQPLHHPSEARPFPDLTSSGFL
Chain of Peroxisome proliferator-activated receptor gamma (Homo sapiens) (P37231 whole entry, looked up): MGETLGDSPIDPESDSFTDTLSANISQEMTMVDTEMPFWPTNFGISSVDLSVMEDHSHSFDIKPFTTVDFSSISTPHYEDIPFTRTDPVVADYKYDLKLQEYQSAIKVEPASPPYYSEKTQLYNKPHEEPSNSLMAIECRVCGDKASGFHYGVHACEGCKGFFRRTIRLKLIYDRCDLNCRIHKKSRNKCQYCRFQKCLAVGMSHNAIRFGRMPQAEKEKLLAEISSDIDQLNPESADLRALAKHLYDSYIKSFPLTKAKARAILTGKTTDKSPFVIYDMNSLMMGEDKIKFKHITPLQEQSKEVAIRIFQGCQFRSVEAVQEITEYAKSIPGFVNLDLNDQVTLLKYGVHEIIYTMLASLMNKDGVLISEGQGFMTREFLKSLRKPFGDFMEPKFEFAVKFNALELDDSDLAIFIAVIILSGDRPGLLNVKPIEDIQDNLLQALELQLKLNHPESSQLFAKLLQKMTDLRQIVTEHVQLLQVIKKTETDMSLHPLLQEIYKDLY
Chain of Aromatase (Homo sapiens) (P11511 whole entry, looked up): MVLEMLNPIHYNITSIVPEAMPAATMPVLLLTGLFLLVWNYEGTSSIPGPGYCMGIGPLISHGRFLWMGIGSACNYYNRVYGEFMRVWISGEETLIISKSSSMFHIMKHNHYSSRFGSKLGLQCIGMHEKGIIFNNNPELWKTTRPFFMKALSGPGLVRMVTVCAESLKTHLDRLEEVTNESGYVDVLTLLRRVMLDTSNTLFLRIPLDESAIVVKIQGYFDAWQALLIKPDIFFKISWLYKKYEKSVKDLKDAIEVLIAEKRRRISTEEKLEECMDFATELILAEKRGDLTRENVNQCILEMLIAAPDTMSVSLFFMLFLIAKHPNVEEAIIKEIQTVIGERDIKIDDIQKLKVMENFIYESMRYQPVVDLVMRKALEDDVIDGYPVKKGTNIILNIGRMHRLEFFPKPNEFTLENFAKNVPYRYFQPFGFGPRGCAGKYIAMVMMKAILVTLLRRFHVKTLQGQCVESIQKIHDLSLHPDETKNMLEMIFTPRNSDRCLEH

OC[C@H]1O[C@@H](O[C@@H]2[C@@H](CO)O[C@](O)(CO)[C@H]2O)[C@H](O)[C@@H](O)[C@H]1O
not listed: [18] | [19]
inactive: all other assays above

Cc1ccc(N)cc1S(=O)(=O)O
not listed: [16] | [19]
inactive: all other assays above

Cc1c(N)cccc1Cl
not listed: [5] | [7] | [18] | [19]
inactive: all other assays above

N[C@@H](CSCCCO)C(=O)O
not listed: [13] | [18] | [19]
inactive: all other assays above

CC1(C)O[C@H]2CC(=O)OC[C@]23[C@H]2CC[C@@]4(C)[C@H](c5ccoc5)OC(=O)[C@H]5O[C@]54[C@]2(C)C(=O)C[C@@H]13
active: [7] 13.3 µM
not listed: [8] | [9] | [13] | [16] | [19]
inactive: all other assays above

c1ccc(B(c2ccccc2)c2ccccc2)cc1
active: [6] 30.9 µM [activator] | [7] 34.3 µM | [19] 30.6 µM
not listed: [8] | [12] | [13] | [14] | [18]
inactive: all other assays above

CC(CO)(CO)CO
not listed: [7] | [13] | [16] | [18]
inactive: all other assays above

CC1=C(C(=O)O)N2C(=O)[C@@H](NC(=O)[C@H](N)c3ccccc3)[C@H]2SC1
not listed: Aromatase (Homo sapiens) | [13] | [18] | [19]
inactive: all other assays above

C[C@H]1[C@@H](c2ccccc2)NC(=O)N1C
not listed: [16] | [19]
inactive: all other assays above

CCO
not listed: [14] | [19]
inactive: all other assays above

O=C(CCCCC(=O)Nc1c(I)cc(I)c(C(=O)O)c1I)Nc1c(I)cc(I)c(C(=O)O)c1I
not listed: [9]
inactive: all other assays above

CC(=O)OCC(=O)Nc1cc(C#N)cc(NC(=O)COC(C)=O)c1Cl
not listed: [9] | [12] | [13] | [18]
inactive: all other assays above

CC1c2ccccc2CN1NC(=O)c1ccc(Cl)c(S(N)(=O)=O)c1 (stereo not drawn)
not listed: [10] | [19]
inactive: all other assays above

Cc1cc(-c2ccccc2)nnc1NCCN1CCOCC1
not listed: [7] | [19]
inactive: all other assays above
